# Hsp70 act: Hsp70 transcriptional activators, primary screen, cell-based, HeLa, Hsp70 promoter luciferase, luminescence, 10 µM; HeLa Hsp70 promoter luciferase reporter; scaled: vehicle 0, proteasome-inhibitor control 100%; activation, % at 10 µM; 0.04% of 200,000 active; AID 1203, 2008;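 active = activation above the mean across all tested compounds plus 3 SD, cutoff set per campaign, cut at about 5.5% in these data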;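 also: 100% = MG132 at 30 µM as the positive control and 0% = DMSO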
# S1P4 agonist: S1P4 receptor agonists, primary screen, cell-based. S1P4-expressing cell line, agonist reporter assay. activation, % at 4.98 µM. 0.35% of 220,000 active. AID 1509, 2009; in the data active = activation above about 11%;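 also: 0% = DMSO vehicle and 100% = reference agonist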
# HSV augment: enhancers of HSV replication in host cells, fold increase, host cell viability. HSV replication augmentation in cells. maximum fold increase. 0.005% of 220,000 active. AID 1956, 2009; in the data active = maximum fold increase above about 1.5; inconclusive = no clear call, values can overlap the other calls; tested in PC3 cells
# TNF necrop inh: inhibitors of TNF-alpha triggered necroptosis, primary screen, cell-based, Jurkat FADD-/-, single concentration; Jurkat FADD-/- TNF necroptosis rescue, ATP luminescence, 24 h; 0 = TNF only, 100 = no-TNF cells; activation (protection from cell death), % at 10 µM; 0.068% of 220,000 active; AID 463075, 2010;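 active = activation, meaning protection from cell death, of at least 50% relative to plate controls; inactive = activation below 50%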;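 also: necroptosis triggered by 40 ng/mL TNF-alpha added together with compound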
# zVAD death inh: inhibitors of zVAD-triggered necroptosis, primary screen, L929 cells. 0.38% of 220,000 active. viability rescue, % at 10 µM. L929 zVAD necroptosis rescue, ATP luminescence, 24 h; with zVAD 60 µM. AID 1377, 2008;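 active = activation, scaled between plate controls, above about 75%, limit read from the data; inactive = activation under that limit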;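 also: 0% = zVAD with DMSO and 100% = DMSO alone without zVAD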
# S1P4 antagonist: S1P4 receptor antagonists, primary screen, cell-based; inhibition, % at 4.98 µM; Sphingosine 1-phosphate receptor 4 (Homo sapiens), O95977; S1P4-expressing cells, antagonist mode, reporter read-out; AID 1510, 2009; 0.26% of 220,000 active; in the data active = inhibition above about 29%;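 also: 0% = wells stimulated with agonist and 100% = vehicle wells without agonist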
# S1P4 agonist cf: S1P4 receptor agonists, retest, confirmation, cell-based, high throughput | shares compounds with S1P4 agonist | S1P4 agonist cell-based reporter assay | 7% of 740 active | activation, % at 4.98 µM; in the data active = activation above about 12%;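 also: 0% = vehicle and 100% = full reference agonist response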
# S1P1 agonist: S1P1 receptor agonists, human, counter-screen for S1P4 agonist project, cell-based; activation, % at 4.98 µM; S1P1 agonist cell-based assay, activation; 4% of 740 active; shares compounds with S1P4 agonist; in the data active = activation above about 21%;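 also: 0% = vehicle wells and 100% = reference agonist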
# Target sequence (P21453 whole entry, looked up): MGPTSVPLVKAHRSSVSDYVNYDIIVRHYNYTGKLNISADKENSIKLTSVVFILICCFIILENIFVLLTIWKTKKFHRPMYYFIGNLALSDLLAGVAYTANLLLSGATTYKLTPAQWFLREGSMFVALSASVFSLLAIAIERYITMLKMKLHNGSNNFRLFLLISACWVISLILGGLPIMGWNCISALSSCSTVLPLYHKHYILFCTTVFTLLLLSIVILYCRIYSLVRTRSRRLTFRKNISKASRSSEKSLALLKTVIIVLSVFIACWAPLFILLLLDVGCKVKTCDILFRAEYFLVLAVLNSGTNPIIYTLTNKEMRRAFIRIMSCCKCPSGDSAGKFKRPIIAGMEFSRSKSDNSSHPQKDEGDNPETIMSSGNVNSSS
# S1P4 antag cf: S1P4 receptor antagonists, human, confirmation, cell-based; shares compounds with S1P4 antagonist; AID 1524, 2009; S1P4-expressing cell line, antagonist mode, reporter read-out; 71% of 520 active; inhibition, % at 4.98 µM; in the data active = inhibition above about 30%
# S1P1 antagonist: S1P1 receptor antagonists, human, counter-screen for S1P4 antagonist project, cell-based; shares compounds with S1P4 antagonist; cell-based S1P1 antagonist counterscreen, inhibition; inhibition, % at 4.98 µM; 37% of 520 active; AID 1564, 2009; in the data active = inhibition above about 40%;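 also: receptor stimulated with S1P near its EC80; 0% = agonist stimulated wells and 100% = vehicle only wells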
# Active calls of the source: *; i = inactive; ? = inconclusive; · = not tested or not shown. Sampled rows, rich in hits. Any-hit rate of the full collection: about 1%.
SMILES,Hsp70 act,S1P4 agonist,HSV augment,TNF necrop inh,zVAD death inh,S1P4 antagonist,others
Cc1nn(C)c(C)c1S(=O)(=O)N1CCCC(C(=O)NCC2COc3ccccc3O2)C1 (stereo not drawn),0,-2,i,1,2,-7,
CCC/C=N/Nc1nc2ccccc2s1,0,64*,i,2,2,5,S1P4 agonist cf=-1;S1P1 agonist=-1
COc1cc2[nH]c(=S)n(Cc3ccc(C)cc3)c(=O)c2cc1OC,0,-1,i,2,-1,0,
COc1ccc(C(CNC(=O)c2cc(SC)ccc2Cl)N(C)C)cc1 (stereo not drawn),·,-2,i,3,0,-4,
O=c1c2c(nc3nc(NCc4cccc5ccccc45)[nH]n13)CCC2,0,1,i,1,1,-33,
COC(=O)CCSCC(=O)N1N=C(c2ccc(Br)cc2)CC1c1cccc(OC)c1OC (stereo not drawn),0,1,i,2,2,-10,
O=C(O)C1C2CC3C(OC(=O)C31)C2Cl (stereo not drawn),0,-1,i,5,1,10,
Cn1c(=O)c2[nH]c(CCCC(=O)O)nc2n(Cc2ccccc2)c1=S,·,·,i,·,·,·,
CC(=O)Nc1ccc(OC(=O)c2ccc(Br)c([N+](=O)[O-])c2)cc1,0,-2,i,-6,2,48*,S1P4 antag cf=68*;S1P1 antagonist=35
O=C(CCCn1cnc([N+](=O)[O-])n1)Nc1cccc2ccccc12,0,0,i,2,0,112*,S1P4 antag cf=0;S1P1 antagonist=17
Cc1c(/C=N/Nc2nc3ccccc3[nH]2)c2ccccc2n1C,·,-2,i,14,50,32*,S1P4 antag cf=108*;S1P1 antagonist=52*
COc1ccc(Nc2nc3c([nH]2)c(=O)[nH]c(=O)n3C)cc1,0,0,i,-2,2,9,
CCN(Cc1cc(=O)n2ccsc2n1)c1cccc2ccccc12,0,0,i,-5,0,-6,
COc1ccc(C2NC(=O)C(C#N)=C(S)N2c2cccc(C)c2)cc1OC (stereo not drawn),0,15*,i,-1,10,-12,S1P4 agonist cf=-2;S1P1 agonist=3
C/C(=N/NC(=O)c1ccoc1C)c1ccc(NC(=O)c2ccncc2)cc1,0,-1,i,0,·,1,
COc1ccc(OCCOCCOc2ccc(C)cc2[N+](=O)[O-])cc1,0,30*,i,2,0,-19,S1P4 agonist cf=0;S1P1 agonist=-5
CCOC(=O)c1[nH]c(C)c(C(=O)OCC(=O)N2CC(=O)Nc3ccccc32)c1C,0,-1,i,4,1,-16,
CC1C/C(=C/c2cccn2C)C(=O)/C(=C/c2cccn2C)C1 (stereo not drawn),0,1,·,-6,1,14,
COc1cc(C(=O)OCC(=O)NC(=O)C2CCCCC2)ccc1OC(F)F,1,0,i,0,1,-8,
COc1ccc(OC)c(S(=O)(=O)NC(N)=NCCc2ccccc2OC)c1,0,23*,·,3,5,2,S1P4 agonist cf=-1;S1P1 agonist=-5
O=C(Nc1cnccc1C(F)(F)F)NC1CCCCC1,·,1,i,3,1,-1,
Cc1cc(C)nc(NC(=O)Nc2ccc3c(c2)OCO3)c1,0,2,i,1,31,-25,
CS(=O)(=O)N1CCc2cc(C(=O)N3CCOCC3)ccc21,0,27*,i,0,0,2,S1P4 agonist cf=-2;S1P1 agonist=-3
N=c1oc2cc(O)ccc2cc1C(=O)Nc1nc2ccccc2s1,0,92*,i,0,1,-76,S1P4 agonist cf=80*;S1P1 agonist=129*
O=C1CCCCc2sc(Br)c([N+](=O)[O-])c2N1,·,-3,i,-30,49,80*,S1P4 antag cf=102*;S1P1 antagonist=66*
SMILES,Hsp70 act,S1P4 agonist,HSV augment,TNF necrop inh,zVAD death inh,S1P4 antagonist,others
CS(=O)(=O)c1ncc(Cl)c(C(=O)Nc2ccc(N3CCOCC3)cc2)n1,0,-3,·,-27,5,31*,S1P4 antag cf=98*;S1P1 antagonist=81*
Fc1ccc(Cn2ccc(-c3cnc(-c4ccccc4)s3)n2)cc1,0,-4,i,0,0,6,
Cc1ccc2nc3c(cc(C#N)c(=O)n3-c3nccs3)c(=O)n2c1,0,31*,i,1,1,-40,S1P4 agonist cf=15*;S1P1 agonist=24*
O=C(N[C@@H](Cc1ccccc1)C(=O)OCc1ccccc1)c1nc[nH]c1C(=O)NCc1ccccc1,0,20*,i,2,1,5,S1P4 agonist cf=32*;S1P1 agonist=1
COc1ccc(NC(=O)/C(Cl)=C(/Cl)S(=O)(=O)Cc2ccc(C)cc2)cn1,3,2,i,-12,2,60*,S1P4 antag cf=116*;S1P1 antagonist=89*
Nc1n[nH]c2cc(=O)n(-c3cccc(C(F)(F)F)c3)nc12,-1,65*,·,-1,-2,-21,S1P4 agonist cf=-2;S1P1 agonist=-7
O=C(Cn1ncc(Cl)c(Cl)c1=O)N1CCN(S(=O)(=O)c2ccc3ccccc3c2)CC1,1,-5,i,-13,-1,41*,S1P4 antag cf=116*;S1P1 antagonist=69*
OC1(CNCc2cn[nH]c2-c2cc3ccccc3o2)CCCCC1,0,0,i,5,-1,-10,
O=C(CCn1c(=S)oc2ccccc21)NC1CCCCC1,·,0,i,0,0,6,
COCCN(C(=S)Nc1ccccc1C)C(C)c1cccs1 (stereo not drawn),0,-1,i,0,0,-5,
COc1ccc(N=Nc2nc(-c3ccccc3)c(-c3ccccc3)[nH]2)cc1,0,1,i,4,8,-13,
CCOC(=O)c1c(C)[nH]c(C)c1C(=O)COC(=O)c1ccc(Cl)c(S(=O)(=O)NCc2ccccc2)c1,0,-2,i,-1,2,-3,
N#Cc1cn(CCOc2ccccc2F)c2ccccc12,0,0,i,2,0,37*,S1P4 antag cf=9;S1P1 antagonist=27
Cc1cc(NC(=O)/C=C/c2ccccc2)c(C(C)C)cc1O,0,1,i,2,13,94*,S1P4 antag cf=109*;S1P1 antagonist=13

# Source: PubChem BioAssay
